Screens deposited in PubChem BioAssay by several laboratories.
Most compounds without a hit are left out; they make up all but 4.7% or so of the library.
MPTP block = inhibitors of mitochondrial permeability transition pore. isolated mouse mitochondria, Ca2+ swelling absorbance, 30 min. inhibition, % at 10 µM. actives 1.4% (n = 360,000). AID 602449;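 active = inhibition of 50% or more, scaled per plate between neutral and stimulator controls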;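 note: 0% = DMSO wells given calcium and 100% = 1 mM EGTA wells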
rCAG RNA binder = molecules binding r(CAG) RNA repeats; inhibition, % at 3 µM; actives 1.3% (n = 370,000); r(CAG) RNA repeat, TO-PRO-1 dye displacement fluorescence;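 active = inhibition above the plate cutoff, the mean of all test compounds on that plate plus 3 SD, cut at about 35% in these data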;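 note: 0% = DMSO alone and 100% = 100 µM mitoxantrone as full dye displacement; higher means more dye released from RNA so lower well fluorescence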
KLK7 zymogen act = proKLK7 (human) activation, primary screen; activation, % at 7 µM; purified proKLK7, EDANS-DABCYL substrate fluorescence; 100% is mature enzyme control, 0% vehicle; actives 0.9% (n = 370,000); AID 652039;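 active = activation above the mean of all tested compounds plus 3 SD, computed per campaign excluding outliers beyond control limits, cut at about 13% in these data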
ADAM17 inh = inhibits human ADAM17; inhibition, % at 6.95 µM; P78536; actives 0.83% (n = 370,000); recombinant ADAM17, EDANS/DABCYL FRET peptide cleavage;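 active = inhibition above the mean of compounds lying between control limits plus 3 SD, set per campaign, cut at about 8.5% in these data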;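 note: 0% = DMSO-only wells as the low control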
DSG3 Ab inh = human desmoglein-3 autoantibody binding inhibition; DSG3-coupled beads, scFv-anti-DSG3-GFP binding, flow cytometry; stronger effect = lower value; P32926; actives 0.48% (n = 310,000); AID 588358; binding (percent of control), % at 10 µM;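 active = binding more than 3 SD below its plate's average and above zero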;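 note: hits lower antibody fragment binding to DSG3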
ADAM10 inh = ADAM10 inhibition, QFRET primary screen; actives 0.62% (n = 370,000); inhibition, % at 7 µM; recombinant ADAM10, EDANS/DABCYL FRET peptide cleavage, 3 h; O14672;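 active = inhibition above a per-campaign cutoff equal to the mean of compounds falling between control-based bounds plus 3 SD, cut at about 20% in these data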;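 note: 0% = DMSO wells while the 100% control is not disclosed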
Target sequence (O14672 214-748 limits assumed): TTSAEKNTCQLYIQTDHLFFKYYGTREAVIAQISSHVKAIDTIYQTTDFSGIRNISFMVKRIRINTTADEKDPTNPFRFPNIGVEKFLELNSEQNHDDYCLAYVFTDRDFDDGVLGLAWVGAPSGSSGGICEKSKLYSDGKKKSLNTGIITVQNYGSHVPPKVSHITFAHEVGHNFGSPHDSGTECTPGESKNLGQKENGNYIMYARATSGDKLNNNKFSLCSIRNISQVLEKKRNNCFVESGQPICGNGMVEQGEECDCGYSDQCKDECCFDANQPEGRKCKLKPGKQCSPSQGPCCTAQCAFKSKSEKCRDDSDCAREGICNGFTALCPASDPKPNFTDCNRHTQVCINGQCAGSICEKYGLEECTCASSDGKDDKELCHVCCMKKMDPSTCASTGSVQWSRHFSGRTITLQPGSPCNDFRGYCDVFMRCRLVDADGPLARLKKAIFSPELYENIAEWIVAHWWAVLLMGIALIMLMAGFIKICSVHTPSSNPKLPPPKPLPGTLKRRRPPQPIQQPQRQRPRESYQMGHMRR
ADAM10 counter = ADAM10 inhibition, counter-screen for ADAM17 exosite hits; shares compounds with ADAM17 inh; recombinant ADAM10, EDANS/DABCYL FRET peptide cleavage, 3 h; inhibition, % at 6.95 µM; actives 47% (n = 2,900); AID 743256;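 active = mean inhibition over the triplicate runs exceeds the activity threshold set in the earlier primary screen, cut at about 20% in these data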;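 note: 0% = DMSO wells and 100% = marimastat wells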
ADAM17 confirm = confirmation of inhibitors of human ADAM17. inhibition, % at 6.95 µM. shares compounds with ADAM17 inh. recombinant ADAM17, EDANS/DABCYL QFRET peptide cleavage. actives 65% (n = 2,900). AID 743257;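 active = mean inhibition across replicates above the hit cutoff set in the primary screen, cut at about 8.5% in these data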;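 note: 0% = DMSO wells and 100% = marimastat wells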
Active calls of the source: *; . = not tested or not shown.

SMILES	MPTP block	rCAG RNA binder	KLK7 zymogen act	ADAM17 inh	DSG3 Ab inh	ADAM10 inh	ADAM10 counter	ADAM17 confirm
CCC(C)(C)c1ccc(OCCCC[n+]2cccc(C)c2)c(C(C)(C)CC)c1	28	9	0	9.4*	93	9	11	6
CNC(=O)N(C1=NCC(C)(C)S1)c1ccc(F)c(Cl)c1	-1	0	0	9.2*	101	11	9	6
COc1ccc(CNC(=O)C2CCN(C(=O)[C@@H](CC(C)C)NC(=O)OC(C)(C)C)CC2)cc1	-3	-2	0	8.6*	115	2	-7	-3
O=c1[nH]n(-c2ccccc2Cl)c(=O)c2ccccc12	-1	0	0	10*	92	-6	10	10*
Cc1ccc(C(C(=O)NC2CCCC2)N(Cc2cccs2)C(=O)CNC(=O)c2cccs2)o1 (stereo not given)	-3	-1	0	9.2*	99	13	-5	2
CCN1C(=O)C(CC(=O)Nc2ccc(Br)cc2)N(CCCc2ccccc2)C1=S (stereo not given)	14	11	0	9.0*	104	18	35*	20*
COc1ccc(N(Cc2ccccc2)N=O)cc1	-2	-4	-1	-7	107	14	.	.
COCC(C)n1c(COc2ccccc2F)nnc1SCC(=O)Nc1oc(C)c2c(C)n[nH]c(=O)c12 (stereo not given)	-3	-6	1	2	99	-9	.	.
CN(C)S(=O)(=O)c1ccc(NC(=O)COC(=O)CC2CC3CCC2C3)cc1 (stereo not given)	0	5	1	8.6*	97	13	20*	14*
O=[N+]([O-])c1ccccc1/C=C/C=N/n1c(-c2ccccc2)n[nH]c1=S	2	28	0	-1	101	7	.	.
CCCCN(CCCC)CCNC(=O)c1cn(C)c2ccc(S(=O)(=O)N3CCCC3)cc2c1=O	2	1	0	9.4*	102	-5	-6	2
CCCCNS(=O)(=O)c1ccc(NC(=O)Cc2ccccc2[N+](=O)[O-])cc1	-1	4	0	2	100	5	.	.
CC(C)[C@H]1COCCS(=O)(=O)N1Cc1ccccc1-c1cccc2c1oc1ccccc12	-3	8	-1	11*	95	19	9	7
C[C@]1(CO)CCC[C@@]2(C)C1CC[C@@H](CO)[C@@H]2CCc1ccoc1 (stereo not given in full)	2	-7	0	-3	103	0	.	.
Cc1cc2c3c([nH]c2cc1S(=O)(=O)N1CCC2(CC1)OCCO2)CCCC3=O	0	5	0	0	104	4	.	.
COc1cccc(NC(=O)Nc2ccc(CC(=O)O)cc2)c1	0	2	0	0	105	-8	.	.
O=C(c1ccc2c(c1)C(=O)NC2=O)c1ccc2c(c1)C(=O)NC2=O	.	1	0	-2	.	-14	.	.
CCOC(=O)[C@]12CCCC=C1N(Cc1ccc(OC)cc1)C(=O)[C@@H]2CC(=O)NCc1cccc(C(F)(F)F)c1	.	2	0	6	.	16	.	.
COc1ccc2nc(NC(=S)N(C)C)sc2c1	1	7	0	13*	104	6	-10	1
CS(=O)(=O)NN1C(=O)c2ccccc2NC1c1cccc2cccnc12 (stereo not given)	0	-1	4	-28	110	-77	.	.
CC(=O)C1=C(C)N(Cc2ccc(Cl)cc2)C(=S)NC1c1ccc(Cl)cc1 (stereo not given)	.	3	0	6	.	1	.	.
O=S1(=O)c2cc(Cl)ccc2N2CC[C@H](C2)N1Cc1ccc(Cl)c(Cl)c1	.	3	0	-6	.	-13	.	.
O=C1OCCN1C(=O)[C@H]1[C@H](c2ccc([N+](=O)[O-])cc2)C(c2ccccc2)=NN1c1ccc(Br)cc1	1	13	-1	11*	90	17	15	12*
O=C(/C=C(/c1ccc(Cl)cc1)n1cncn1)c1ccccc1	1	2	0	9.7*	107	9	3	4
CN(c1cccnc1)c1ccc(NC(=O)Cc2c[nH]c3ccccc23)cc1-c1ccc(C(C)(C)C)cc1	.	16	0	3	.	3	.	.
SMILES	MPTP block	rCAG RNA binder	KLK7 zymogen act	ADAM17 inh	DSG3 Ab inh	ADAM10 inh	ADAM10 counter	ADAM17 confirm
COc1ccccc1-c1cc(C(=O)Nc2sc3c(c2C#N)CCC(C)C3)c2ccccc2n1 (stereo not given)	-1	12	0	9.9*	.	-8	-34	2
O=C(CSc1nnc(-c2cccs2)n1Cc1ccco1)Nc1ccc(OCc2ccccc2)cc1	.	9	1	9.4*	.	17	23*	12*
CSCC[C@H](NC(=O)c1cccc(S(=O)(=O)N2CCCCCC2)c1)c1nc2ccccc2[nH]1	3	9	0	0	97	-3	.	.
Cc1cc(-c2n[nH]c(=S)n2N=Cc2cccc(OCc3ccccc3)c2)n[nH]1	.	30	-1	1	.	1	.	.
O=C(NC1CCCCN(Cc2cccc(Cl)c2)C1=O)c1ccc(COc2ccccc2)cc1 (stereo not given)	.	4	1	10*	.	13	15	11*
CCC(C)C(=O)Nc1ccc(S(=O)(=O)Nc2nccs2)cc1 (stereo not given)	1	2	0	-5	105	5	.	.
O=C(c1cccc(N2C(=O)C3CC=CCC3C2=O)c1)N1CCCc2ccccc21 (stereo not given)	1	0	0	-4	102	3	.	.
COc1cccc(C(Nc2ccccc2)c2ccc3ccc(C)nc3c2O)c1 (stereo not given)	5	10	0	17*	.	11	13	15*
Cc1ccc2cc(-c3noc(C4CCCO4)n3)c(=O)[nH]c2c1 (stereo not given)	-1	4	1	-120	98	-475	.	.
COc1cccc(-c2cccc(-c3nc(C(=O)NCc4ccc5c(c4)OCO5)cc4c3[C@H](CCO)N(S(=O)C(C)(C)C)C4)c2)c1 (stereo not given in full)	2	19	1	19*	.	16	13	10*
O=C(NCc1ccccc1)C1=C[C@H](c2ccc(C(F)(F)F)cc2)C[C@H](OCc2ccc(CO)cc2)O1	-1	2	1	14*	105	17	19	7
